Test results reported in PubChem BioAssay (NCI).
Where “and” joins values, the source holds several entries; their conditions need not be identical. Identical values can stand only once. This is part of a sample that, as a whole, favours compounds with a hit. Of some 83,000 tested, about 20% had one in any assay.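 Assay: single dose, 48 h. Readout: percent growth (0 = no net growth; negative = cell death). Active: <10.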 Calls of active or inactive are those of the source.

Experiments:
Assay in all cases: NCI-60 one-dose screen, 48 h (100 = growth as untreated, 0 = no growth, -100 = all killed)
Settings in all cases: 10 µM unless noted
[1] = tested on: NCI-H23 lung
[2] = tested on: NCI-H226 lung
[3] = tested on: NCI-H322M lung
[4] = tested on: HOP-62 NSCLC
[5] = tested on: NCI-H460 lung
[6] = tested on: NCI-H522 lung
[7] = tested on: A549/ATCC NSCLC
[8] = tested on: 786-0 renal
[9] = tested on: COLO 205 colon
[10] = tested on: DU-145 prostate
[11] = tested on: K-562 leukemia
[12] = tested on: MALME-3M melanoma
[13] = tested on: MDA-MB-231 breast
[14] = tested on: RXF 393 renal
[15] = tested on: SF-268 CNS
[16] = tested on: SF-295 CNS
[17] = tested on: SF-539 CNS
[18] = tested on: UACC-257 melanoma
[19] = tested on: M14 melanoma

Compound	growth [1]	growth [2]	growth [3]	growth [4]	growth [5]	growth [6]	growth [7]	growth [8]	growth [9]	growth [10]	growth [11]	growth [12]	growth [13]	growth [14]	growth [15]	growth [16]	growth [17]	growth [18]	growth [19]
O=C(/C=C\c1ccccc1)N1c2ccccc2CC1c1c[nH]c2ccccc12 (configuration not stated)	59.5% (inactive)	67.3% (inactive)	76.9% (inactive)	57.1% (inactive)	70.1% (inactive)	30.2% (inactive)	64.5% (inactive)	77.7% (inactive)	56.6% (inactive)	89.7% (inactive)	65.9% (inactive)	85.4% (inactive)	60.8% (inactive)	93.4% (inactive)	75.2% (inactive)	68.7% (inactive)	95.1% (inactive)	88.8% (inactive)	71.6% (inactive)
CCCCCCCCCCCCCCCCOP(=O)([O-])OCC[N+](C)(C)C	73.6% (inactive)	31.5% (inactive)	81.8% (inactive)	19.5% (inactive)	3.97% (active)	-55.1% (active)	31.8% (inactive)	48.6% (inactive)	10.6% (inactive)	82.2% (inactive)	64.6% (inactive)	74.1% (inactive)	36.8% (inactive)	-32.1% (active)	32.5% (inactive)	28% (inactive)	55.9% (inactive)	76.7% (inactive)	-10.6% (active)
O=C1C=CC(=O)N1C1c2ccccc2-c2ccccc21	98.1% (inactive)	95.6% (inactive)	94.6% (inactive)	96.3% (inactive)	96.5% (inactive)	29.4% (inactive)	91.4% (inactive)	75.2% (inactive)	20% (inactive)	103% (inactive)	18.5% (inactive)	90.1% (inactive)	97.9% (inactive)	80.5% (inactive)	102% (inactive)	99.5% (inactive)	98.3% (inactive)	85.7% (inactive)	96.5% (inactive)
CN(C)c1ccc(/C=N/N=C(\C#N)[S][Sn]([Cl])([c]2ccccc2)[c]2ccccc2)cc1	28.6% (inactive)	-69.4% (active)	84.1% (inactive)	84.5% (inactive)	84.3% (inactive)	-81.4% (active)	78.3% (inactive)	10.8% (inactive)	-51.6% (active)	5.62% (active)	3.13% (active)	-50.8% (active)	-12.7% (active)	-86.3% (active)	42.9% (inactive)	107% (inactive)	-16.3% (active)	21.3% (inactive)	4.46% (active)
C/C=C1\SC(=S)NC1=O	98.5% (inactive)	103% (inactive)	108% (inactive)	100% (inactive)	107% (inactive)		99.7% (inactive)	97.8% (inactive)	104% (inactive)	110% (inactive)	117% (inactive)	92.9% (inactive)	96.9% (inactive)	114% (inactive)	103% (inactive)	102% (inactive)	93.9% (inactive)	95% (inactive)	97.5% (inactive)
COC(=O)Nc1nc2ccc(C(=O)c3ccccc3)cc2[nH]1	33.8% (inactive) and 19.3% (inactive) and 32.4% (inactive)	50.9% (inactive) and 80.4% (inactive) and 109% (inactive)	56.9% (inactive) and 66.1% (inactive) and 44.1% (inactive)	30.4% (inactive) and 21.9% (inactive) and 49.2% (inactive)	6.48% (active) and 1.24% (active) and -0.135% (active)	-11.7% (active) and -16.9% (active) and -32.5% (active)	20.8% (inactive) and 22.2% (inactive) and 17.2% (inactive)	19.8% (inactive) and 23.6% (inactive) and 31.9% (inactive)	0.824% (active) and -17.1% (active) and -22.8% (active)	26.8% (inactive) and -20.2% (active) and -19.3% (active)	6.5% (active) and 4.72% (active) and 4.39% (active)	26.5% (inactive) and 58.6% (inactive) and 54.1% (inactive)	51.3% (inactive) and 25.5% (inactive) and 38% (inactive)	-12.3% (active) and -5.96% (active)	53.7% (inactive) and 21.3% (inactive) and 27.4% (inactive)	0.877% (active) and -10.3% (active) and -13.1% (active)	2.99% (active) and -28.1% (active) and -34% (active)	61% (inactive) and 77.2% (inactive) and 69.8% (inactive)	-24.2% (active) and 0.911% (active) and 20.7% (inactive)
CCCCCCC(C)c1ccccc1O (configuration not stated) (tested in a mixture with another compound)	90.2% (inactive)	109% (inactive)	117% (inactive)	99% (inactive)	101% (inactive)	105% (inactive)	100% (inactive)		108% (inactive)	116% (inactive)	106% (inactive)	106% (inactive)	104% (inactive)	113% (inactive)	112% (inactive)	116% (inactive)	99.3% (inactive)	117% (inactive)	111% (inactive)
CC1OC2CC(=O)OC2C2=C1C(=O)c1c(O)cccc1C2=O (configuration not stated)	-89.9% (active)	-80% (active)	-29.1% (active)	-88.2% (active)	-0.634% (active)		2.68% (active)	-87.9% (active)	-87.2% (active)	-98.3% (active)	-7.94% (active)	-77.4% (active)	-65.9% (active)	-96.4% (active)	-92.9% (active)	-8.69% (active)	-89.5% (active)	-78.5% (active)	-87.7% (active)
Oc1ccc(/C=N/NC(=S)Nc2ccccc2)nc1	14.9% (inactive)	5.69% (active)	21.2% (inactive)	12.2% (inactive)	2.79% (active)		11.5% (inactive)	-21% (active)	24.4% (inactive)	12.3% (inactive)	14.1% (inactive)	14.4% (inactive)	49.3% (inactive)	3.06% (active)	18.7% (inactive)	25.3% (inactive)	1.01% (active)	4.98% (active)	-34.8% (active)
